This is a sample that favours compounds with a hit; in the whole collection about 28% have one here.
D1 mod – allosterically modulates the human D1 dopamine receptor | P21728 | HEK293 D1, CRE-luciferase, dopamine EC30 potentiation; actives deviate in either direction | B-score at 10 µM | 58,000 compounds, 5.9% hits | AID 641;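 active means luminescence count or its row- and column-corrected plate score outside the 99.7% band of the plate's sample wells, on either side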
CYP2C19 act – cytochrome P450 2C19 (human) activation; recombinant CYP2C19, luciferin-H EGE luminescence; active compounds read high; 0 = fully inhibited enzyme, 1 = untreated enzyme; activation factor at 5 µM; 96,000 tested, under 10 active;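 active means activation factor of at least 2 at 5 µM in the primary screen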
DAT uptake mod – human DAT dopamine uptake with cocaine, either direction; Q01959; LLC-PK1 hDAT cells, [14C]-dopamine uptake with cocaine IC80; actives deviate in either direction; B-score at 10 µM; 110,000 compounds, 1.3% hits;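 active means Z score or B-score, a plate-position-corrected score, falls beyond the plate's 99.7% confidence bounds, in either direction; inactive means both scores lie inside the 99.7% bounds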
CYP2C9 inh – inhibitors of human CYP2C9; CYP2C9 Supersomes, luciferin-H conversion, luminescence; inhibition, % at 5 µM; 96,000 compounds, 20% hits;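 active means blocking of liver enzyme CYP2C9 beyond about 50% at 5 µM, limit read from the data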
Target sequence (P11712 whole entry, looked up): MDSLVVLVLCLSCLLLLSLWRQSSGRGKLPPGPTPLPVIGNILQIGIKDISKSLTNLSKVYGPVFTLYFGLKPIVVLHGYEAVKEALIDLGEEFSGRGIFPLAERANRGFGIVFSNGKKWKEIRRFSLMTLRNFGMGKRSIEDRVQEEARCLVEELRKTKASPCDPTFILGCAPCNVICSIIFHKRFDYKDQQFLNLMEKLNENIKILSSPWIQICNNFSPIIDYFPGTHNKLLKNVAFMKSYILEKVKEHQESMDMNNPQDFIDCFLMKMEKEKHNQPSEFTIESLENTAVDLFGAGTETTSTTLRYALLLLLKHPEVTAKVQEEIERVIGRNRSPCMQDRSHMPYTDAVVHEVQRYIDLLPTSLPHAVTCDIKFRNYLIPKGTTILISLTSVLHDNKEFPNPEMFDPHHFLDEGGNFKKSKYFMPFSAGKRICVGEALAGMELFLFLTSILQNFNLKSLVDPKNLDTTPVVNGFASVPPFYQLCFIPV
CYP2C9 act – CYP2C9 (human) activation. 96,000 compounds, 1.4% hits. P11712. activation factor at 5 µM. recombinant CYP2C9, luciferin-H conversion, luminescence; active compounds read high; factor 1 = untreated enzyme, 0 = blocked;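 active means activation factor of 2 or more for CYP2C9 at a 5 µM dose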
CYP2C19 inh – blocks human cytochrome P450 2C19 | CYP2C19 Supersomes, luciferin-H EGE luminescence, 30 min | inhibition, % at 5 µM | 96,000 compounds, 21% hits | AID 778;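 active means CYP2C19 inhibition above a set limit at 5 µM in the primary screen, cut at about 50% in these data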
Each line names hits and unclear results; the compound was inactive in the other large screens.

O=C(C1CCCCC1)N1CCCn2c1nc1ccccc12	none
Cc1cc(Cl)ccc1OC(C)C(=O)Nc1ccc(S(=O)(=O)Nc2cnc3ccccc3n2)cc1 (stereo not drawn)	CYP2C9 inh 88 (no result: D1 mod)
O=C(Nc1ccc2c(c1)CCC2)c1ccc(Br)o1	DAT uptake mod 2.23, CYP2C19 inh 75.5 (no result: D1 mod)
Cc1ccc(-n2c(C)cc3c2CCCC3=O)cc1	none
CCn1nnnc1SCC(=O)c1ccc(C)cc1	none (no result: D1 mod, CYP2C19 act, CYP2C9 inh, CYP2C9 act, CYP2C19 inh)
OCCN1CCN(c2nc(-c3ccccc3)nc3c2oc2ccccc23)CC1	CYP2C9 inh 65.0, CYP2C19 inh 86.4
COc1cc(C2C(C(=O)OC(C)C)=C(C)Nc3[nH]c(=O)[nH]c(=O)c32)ccc1O (stereo not drawn)	CYP2C19 inh 81.6
O=C(O)C1C2C=CC(C2)C1C(=O)NCCc1cccc(Cl)c1 (stereo not drawn)	none (no result: CYP2C19 act, CYP2C9 inh, CYP2C9 act, CYP2C19 inh)
C=CC[C@]12C=C(OC)C(=O)C=C1O[C@@H](c1ccc3c(c1)OCO3)[C@H]2C	none (no result: D1 mod, CYP2C19 act, CYP2C9 inh, CYP2C9 act, CYP2C19 inh)
CCn1c(C(=O)N2CCC(C(=O)N3CCN(c4ccccn4)CC3)CC2)cc2sccc21	CYP2C19 inh 65
Cc1cccc(N2CSC3=C(C#N)C(c4ccc(C)o4)CC(=O)N3C2)c1 (stereo not drawn)	CYP2C9 inh 86
CCOC(=S)NC(=O)c1sc2ccccc2c1Cl	CYP2C9 inh 90 (no result: D1 mod)
CCSc1nc2ccccc2[nH]1	none (no result: D1 mod)
CCOC(=O)c1sc(NC(=O)c2ccccc2)cc1C	none (no result: D1 mod)
CCOC(=O)N1CCN(C(=O)CN(c2ccc3c(c2)OCO3)S(C)(=O)=O)CC1	none
O=C1c2ccccc2C(=O)N1Cc1ccco1	none
Cc1cccc(N2C(=S)N=C(Nc3c(C)cccc3C)C23CCOC(C)(C)C3)c1 (stereo not drawn)	none (no result: D1 mod)
O=c1c2c(nc3c(-c4cccc5ccccc45)c[nH]n13)CCC2	CYP2C9 inh 69.3 (no result: D1 mod)
Cn1cccc1C(=O)C(=O)Nc1ccccc1	none (no result: D1 mod)
c1ccc(COc2ccc(CNn3cnnc3)cc2)cc1	none
Cn1nc(C(=O)Nc2nc3ccc(S(C)(=O)=O)cc3s2)ccc1=O	none (no result: D1 mod, DAT uptake mod)
COc1ccc(N2CCN(C(=O)CC(NC(N)=O)c3cccc(Oc4ccccc4)c3)CC2)cc1 (stereo not drawn)	CYP2C19 inh 63.5
Cc1ccc(C2(C(F)(F)F)NC(=O)N3CCN=C3S2)cc1 (stereo not drawn)	CYP2C19 inh 76
CC(=O)O[C@@H]1[C@H]2[C@@H](C[C@@H](C)[C@@H]3CCC(=O)[C@@]13C)OC(=O)[C@@H]2C	none (no result: D1 mod, CYP2C19 act, CYP2C9 inh, CYP2C9 act, CYP2C19 inh)
Cc1noc(NS(=O)(=O)c2ccc(NC(=O)CCCOc3ccc(Cl)cc3Cl)cc2)c1C	none (no result: D1 mod, CYP2C19 act, CYP2C9 inh, CYP2C9 act, CYP2C19 inh)
COc1ccc(/C=N/NC(=O)c2ccc(Cn3cc([N+](=O)[O-])cn3)o2)c(OC)c1C	none (no result: D1 mod, DAT uptake mod)
CC1CC(C)CN(CC(C)(C)NS(=O)(=O)c2ccccc2)C1 (stereo not drawn)	CYP2C19 inh 79 (no result: D1 mod)
Cc1ccc(OCC(=O)Nc2ccc(-c3nc4ncccc4o3)cc2)c(C)c1	CYP2C19 inh 63.0
CCCCNC(=O)CS(=O)Cc1nc(-c2cccc(Cl)c2)oc1C (stereo not drawn)	CYP2C9 inh 62
Cc1c(Cl)cccc1-n1ccnc1SCC(=O)O	CYP2C9 inh 67
COc1ccc(C(=O)c2ccc(Cl)cc2)cc1	none (no result: D1 mod)
COc1ccc(N=C2NN=C(c3ccc4c(c3)OCCO4)CS2)cc1	DAT uptake mod 3.1 (no result: D1 mod)
CCN(CC)CCOC(=O)c1cccc(Br)c1	none
CCOC(=O)N1CCN(C(=O)c2ccc(C)c(S(=O)(=O)Nc3cccc(C)c3C)c2)CC1	CYP2C9 inh 97.5, CYP2C19 inh 54.5
CCc1cc2cc(C)ccc2nc1SCC(=O)N1CCN(C(=O)c2ccco2)CC1	CYP2C9 inh 70
O=c1c2c([nH]c3ccccc13)CCCC2	CYP2C9 act 2.4 (no result: D1 mod)
O=C(NC1CC1)c1c[nH]c2ccc(S(=O)(=O)Nc3cccc(C(F)(F)F)c3)cc2c1=O	CYP2C9 inh 54
COCCCNC(NC(=O)c1ccc(Cl)cc1)C(Cl)(Cl)Cl (stereo not drawn)	none (no result: D1 mod)
N#CC1=C(N2CCCCC2)c2cc3c(n2C1=O)CCCC3	none (no result: D1 mod)

Bioassay records (PubChem)
